Compound activity deposited in PubChem by National Center for Advancing Translational Sciences (NCATS).
The full list was thinned out, with hits kept by preference.
NS1 function inh = qHTS Assay for Inhibitors of Influenza NS1 Protein Function; Potency, µM (highest dose often 46.1 µM); 270,000 tested, 0.4% active; AID 2326, 2010; calls by dose curve; also: actives are rising curves; nearly all actives have a fitted effect of over 50% in size
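S. cerevisiae expressing influenza A NS1, grown in glucose, washed, then diluted 1:100 into pH 6.0 -URA galactose medium with 23 nl compound. Growth recovery read as OD600; NS1-free strain serves as control.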
AmpC inh no detg = qHTS Inhibitors of AmpC Beta-Lactamase (assay without detergent). AmpC nitrocefin hydrolysis, absorbance 480 nm, 0.0001% Triton. Potency, µM (titrated, usually from 57.1 µM), usual class: inhibitors. P00811. 330,000 tested, 0.52% active. AID 485341, 2010; also: nearly all actives have a fitted effect of over 20% in size
Target sequence (P00811 whole entry, looked up): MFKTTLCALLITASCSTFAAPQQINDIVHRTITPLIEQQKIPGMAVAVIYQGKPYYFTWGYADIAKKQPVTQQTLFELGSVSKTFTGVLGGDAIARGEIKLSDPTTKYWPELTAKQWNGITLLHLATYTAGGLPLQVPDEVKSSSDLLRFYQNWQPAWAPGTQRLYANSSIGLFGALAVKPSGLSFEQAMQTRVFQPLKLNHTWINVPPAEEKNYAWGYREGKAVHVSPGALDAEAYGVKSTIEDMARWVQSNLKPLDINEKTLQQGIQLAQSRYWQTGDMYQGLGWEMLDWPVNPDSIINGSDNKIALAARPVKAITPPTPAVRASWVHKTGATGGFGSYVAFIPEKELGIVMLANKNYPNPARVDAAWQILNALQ
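20 mM phosphate pH 7.0 + 0.01% (detergent screen) or 0.0001% Triton X-100; 5.3 nM AmpC reagent; cpd preinc 15 min RT; nitrocefin (800 uM stock) to start; A480 q20 s × 4 min; Activity was normalised to no-enzyme and no-compound control wells.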
Shiga toxin inh = A qHTS for Small Molecule Inhibitors of Shiga Toxin; Vero cells, Shiga toxin protein synthesis inhibition reporter; inhibition, % at 38.7 µM; 290,000 tested, 9.2% active; AID 2315, 2010; in the data active = inhibition mostly above about 28%, no sharp cut-off; inactive = mostly below about 43%
AmpC inh detg = qHTS Inhibitors of AmpC Beta-Lactamase (assay with detergent); AmpC hydrolysis of nitrocefin, absorbance 480 nm, 0.01% Triton; P00811; Potency, µM (highest dose often 114 µM), hits mostly inhibitors; 370,000 tested, 0.041% active; also: nearly all actives have a fitted effect of over 25% in size
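AmpC (5.3 nM in the dispensed reagent) in 20 mM phosphate pH 7.0 with 0.01% (detergent screen) or 0.0001% Triton X-100 was preincubated with compounds for 15 min at room temperature. Nitrocefin was then added from an 800 uM solution, and hydrolysis was followed at 480 nm.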
Cycloheximide cs = Cycloheximide Counterscreen for Small Molecule Inhibitors of Shiga Toxin | AID 2314, 2010 | cell reporter, cycloheximide protein synthesis inhibition counterscreen | max response, % | 300,000 tested, 12% active; in the data active = max response mostly above about 13%, no sharp cut-off; inactive = mostly below about 14%; also: read at 38.3 µM for the half of the compounds with a filed dose
Each line names hits and unclear results; the compound was inactive in the other large screens. Unless noted, calls follow the shape of the dose curve; as a rule, active = well fitted curve in the direction sought with a large enough effect; inconclusive = small, poorly fitted or top-dose-only effect, or another doubt; inactive = no such curve, though single readings can be large; an effect the other way counts as inactive or inconclusive.

CCOc1cc(CNc2ccc3c(c2)CCC3)ccc1O	Cycloheximide cs 34
Cn1c(=O)c2cn(-c3ccc4c(c3)OCCO4)cc2n(C)c1=O	Cycloheximide cs 67
CN(c1cccc(NC(=O)COc2ccc(Cl)cc2Cl)c1)S(C)(=O)=O	Shiga toxin inh 54, Cycloheximide cs 19
Cc1cccc(-n2ncc3c(NCc4ccco4)ncnc32)c1	Shiga toxin inh 64, AmpC inh detg inconclusive, Cycloheximide cs 35
CCc1ccc(C(=O)NNC(=O)C2CC(=O)N(c3ccc4c(c3)OCCO4)C2)cc1 (stereo not drawn)	none (no result: NS1 function inh, Shiga toxin inh, Cycloheximide cs)
CCCSc1nc(-c2ccc(OC)cc2)cc(-c2ccccc2OC)c1C#N	none (no result: NS1 function inh, AmpC inh no detg, Shiga toxin inh, Cycloheximide cs)
O=C(C1CCN(S(=O)(=O)c2ccc(F)cc2)CC1)N1CCCC(C(F)(F)F)C1 (stereo not drawn)	none (no result: NS1 function inh, Shiga toxin inh, Cycloheximide cs)
O=C(COc1ccc2c3c(c(=O)oc2c1)CCCC3)NCc1cccnc1	none
CCCCCCSc1nsc(NC(=O)CC(C)C)n1	Shiga toxin inh 37, Cycloheximide cs 27
O=C(NNC(=S)Nc1ccccc1)Nc1ccccc1	Shiga toxin inh 88, Cycloheximide cs 34
COc1ccc(/C=C2\CCC(C3CCCC3)C2=O)cc1 (stereo not drawn)	Shiga toxin inh 93, Cycloheximide cs 51
CCc1c(C(=O)N/N=C/c2cccs2)nnn1-c1nonc1N	Shiga toxin inh 45.1, Cycloheximide cs 23.2
Nc1nonc1C(=O)N/N=C/c1ccc(-c2ccc(Cl)c(C(=O)O)c2)o1	Shiga toxin inh 48, Cycloheximide cs 14 (no result: NS1 function inh)
O=C(N/N=C/c1ccncc1)c1cc2ccccc2cc1O	Shiga toxin inh 31, Cycloheximide cs 32
Cc1nnc(Nc2ccccc2)n(N)c1=O	AmpC inh detg inconclusive
Cc1ccc(NC(=O)c2cc(-c3ccc(F)cc3)on2)cc1C	Cycloheximide cs 20.3 (no result: NS1 function inh)
COc1ccc(CN2CN(S(=O)(=O)c3cccs3)c3nc4ccccc4nc32)cc1	Shiga toxin inh 80, Cycloheximide cs 48
COc1ccc(/C=N\Nc2ccccc2[N+](=O)[O-])c(C(=O)O)c1OC	Shiga toxin inh 88.5, Cycloheximide cs 50.0
O=C(NCc1ccco1)Nc1cccs1	none
CCN(CC)c1ccc(NC(=O)c2cnn(CC)c2)cc1	Shiga toxin inh 100, Cycloheximide cs 44
COc1ccc(NC(=O)Nc2ccc3oc(C)nc3c2)cc1	Shiga toxin inh 67.4, Cycloheximide cs 30.1
COc1ccc(-n2cc(C(=O)c3ccccc3O)cn2)cc1	none
COC(=O)C1=C(O)/C(=C\c2cc(C)n(-c3ccc(F)cc3)c2C)N=C1C	Shiga toxin inh 75 (no result: NS1 function inh)
O=C1CCC/C=C/C[C@H](CC(=O)N(CCO)Cc2ccccc2)C(=O)N[C@@H](Cc2ccccc2)CO1	none (no result: NS1 function inh, Shiga toxin inh, AmpC inh detg, Cycloheximide cs)
CC(=O)Nc1cccc(NC(=O)Nc2ccc(C(C)=O)cc2)c1	none
Cc1ccc(NC(=O)Cn2c(=O)n(CCC(C)C)c(=O)c3cccnc32)cc1C	none (no result: NS1 function inh, AmpC inh no detg, Shiga toxin inh, Cycloheximide cs)
CS(=O)(=O)N(CC(=O)NN=C1CCCCCC1)c1ccc(Oc2ccccc2)cc1	none (no result: NS1 function inh)
COc1cccc(NC(=O)CN2C=NS(=O)(=O)c3ccccc32)c1	none (no result: NS1 function inh, AmpC inh no detg, Shiga toxin inh, Cycloheximide cs)
O=c1cc(O)nc(SCc2ccccc2)n1-c1ccc(Cl)cc1	AmpC inh detg inconclusive (no result: NS1 function inh)
Cc1cc(C(=O)NCC(c2ccco2)N(C)C)ccc1[N+](=O)[O-] (stereo not drawn)	AmpC inh detg inconclusive, Cycloheximide cs 8.9
COc1ccc(CN=CC2=C(O)CNC2=O)cc1	none
C/C(=N\NC(=O)c1cccc(C)c1)c1cccc(NC(=O)c2ccco2)c1	AmpC inh detg inconclusive, Cycloheximide cs 18.6
O=C(NNC(=O)c1cc2ccccc2cc1O)Nc1ccc(Br)cc1	AmpC inh no detg inconclusive, AmpC inh detg inconclusive
Cc1cccc(C(=O)Nc2ccc(O)cc2)c1	AmpC inh detg inconclusive, Cycloheximide cs 30
CCOc1ccc(NC(=O)c2cc3ccccc3cc2OC)cc1	Shiga toxin inh 60, AmpC inh detg inconclusive, Cycloheximide cs 36
CC1=C(Nc2ccc(C(=O)O)cc2)C(=O)c2ccccc2C1=O	none
N#Cc1nc(-c2ccc(OCc3ccccc3)cc2)oc1NCCCn1ccnc1	none
CCCN(C(=O)C(C)Oc1cccc(Cl)c1)c1c(N)n(Cc2ccccc2)c(=O)[nH]c1=O (stereo not drawn)	none
CNc1ccc2c3c(cccc13)C(=O)N(C)C2=O	none
Cc1cc(/C=C2\C(=N)N3C(SCc4ccccc4)=NSC3=NC2=O)c(C)n1Cc1ccccc1	none
C(/C=C\c1ccccc1)=Nc1ccc2c(c1)Cc1ccccc1-2	none (no result: AmpC inh no detg, Shiga toxin inh, AmpC inh detg, Cycloheximide cs)
CCc1ccc(-c2nc(CS(=O)CC(=O)NCCc3ccccc3)c(C)o2)cc1 (stereo not drawn)	Cycloheximide cs 21
CC(=O)Nc1ccccc1C(F)(F)F	none
Clc1ccc(CSc2ccc(-c3ccccn3)nn2)cc1	none (no result: NS1 function inh)
C[C@@H](C(=O)Nc1ccc2ccccc2c1)[C@H]1C[C@]1(C)[C@H](NP(=O)(c1ccccc1)c1ccccc1)c1ccccc1	NS1 function inh inconclusive, AmpC inh detg inconclusive
O=C(Nc1ccccc1F)c1cc(Cl)sc1Cl	Shiga toxin inh 71.8, Cycloheximide cs 31.2
COc1ccc2cc(C(=O)NCCc3ccccc3)[nH]c2c1	Cycloheximide cs 21.6
CCCCN(C(=O)c1cccc(S(=O)(=O)N(C)c2ccc(C)cc2)c1)c1c(N)n(CCCC)c(=O)[nH]c1=O	none (no result: NS1 function inh, Shiga toxin inh, Cycloheximide cs)
COc1cccc(OCc2cc(C(=O)N3CCNC(=O)C3Cc3ccccc3)no2)c1 (stereo not drawn)	Shiga toxin inh 74, Cycloheximide cs 40
Cc1ccccc1CN(C)Cc1cc(=O)oc2c(C)c(C)ccc12	Cycloheximide cs 23
O=C(OCc1ccc(Cl)cc1Cl)c1ccncc1	none
c1cc(-c2noc(CCC3CCCC3)n2)ccn1	Cycloheximide cs 17
O=C(CCC(=O)Nc1ccc(F)cc1)N/N=C/c1ccncc1	none (no result: NS1 function inh)
CCN(CC)c1cc2c(cc1F)c(=O)c(S(=O)(=O)c1cccc(C)c1)cn2C	none (no result: NS1 function inh, AmpC inh no detg, Shiga toxin inh, Cycloheximide cs)
N/C(=N\N=C\c1ccc([N+](=O)[O-])cc1)c1nonc1N	Shiga toxin inh 91.4, Cycloheximide cs 51.1
Cc1ccc(NC(=O)Cn2cnc3c(NCc4ccccc4)ncnc32)cc1C	none (no result: NS1 function inh, Shiga toxin inh, AmpC inh detg, Cycloheximide cs)
